The source of these data is PubChem BioAssay.

Activity calls are given as the source filed them.

Experiment [1] can be described thus: small molecules captured by biotinylated probe aFSTL3 – biochemical, small-molecule microarray, fluorescence 635/667, stem cell growth factor project, primary screen (AID 1064).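 Also: measures binding of the biotinylated anti-FSTL3 antibody to printed compounds.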 Conditions: higher = more signal.
Experiment [2] is described as follows: binders from COS7 lysate, DM2A8 probe, primary screen, torsin A project, cell lysate, small-molecule microarray, fluorescence 635/667 (AID 1065). The following applies: higher = more signal, COS7 lysate expressing mutant human TOR1A.
The nature of experiment [3]: small molecules captured by biotinylated probe aFGF2 – biochemical, small-molecule microarray, fluorescence 635/667, stem cell growth factor project, primary screen (AID 1067).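 Also: measures binding of biotinylated aFGF2 protein to printed compounds on slides; z-score merges feature fluorescence and signal-to-noise across triplicate slides.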 The following applies: higher = more signal.
Experiment [4] is described as follows: small molecules captured by biotinylated probe aFGF10 – biochemical, small-molecule microarray, fluorescence 635/667, stem cell growth factor project, primary screen (AID 1071).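 Also: score merges 667 nm spot intensity and signal to noise from triplicate slides.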 The following applies: higher = more signal.
The target of experiment [5] is Neurogenic locus notch homolog protein 2 (Homo sapiens) (UniProt Q04721). Kind of experiment: small molecules binding Notch2 protein – biochemical, small-molecule microarray, 635 nm fluorescence, stem cell growth factors, primary screen (AID 1073). The following applies: higher = more signal.
Experiment [6] deals with Pro-neuregulin-1, membrane-bound isoform (Homo sapiens) (UniProt Q02297). The experiment can be described thus: small molecules binding neuregulin-1 protein – biochemical, small-molecule microarray, fluorescence 635/667, psychiatric disease protein project, primary screen (AID 1075).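 Also: score combines 667 nm spot fluorescence with signal to noise.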 The following applies: NRG1 binding, 635 nm fluorescence, higher = more signal.
The test system of experiment [7] is Neuregulin-1 EGF-like domain. The experiment can be described thus: small molecules binding NRG1 EGF domain – biochemical, small-molecule microarray, 635 nm fluorescence, primary screen (AID 1081).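 Also: binding of the protein to compounds printed on small-molecule microarray slides.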 The following applies: higher = more signal.
Experiment [8] in a line: FRG1 expression reporter modulators in myotubes – cell-based, C2C12 myotubes, firefly/Renilla luciferase, luminescence, FRG1 inhibition for FSHD, primary screen (AID 1084). The following applies: FRG1 promoter luciferase, higher = more signal, called active from +8 up or from −8 down.
Experiment [9] can be described thus: small molecules captured by biotinylated probe aFST – biochemical, small-molecule microarray, fluorescence 635/667, stem cell growth factor project, primary screen (AID 1086).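 Also: score merges 667 nm fluorescence with signal-to-noise of each printed compound spot.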 The following applies: higher = more signal.
A short description of experiment [10]: binders of probe aHhip on microarray, primary screen, stem cell growth factor project, biochemical, small-molecule microarray, fluorescence 635/667 (AID 1087).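 Also: score merges spot fluorescence at 667nm with spot signal to noise ratio.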 The following applies: higher = more signal.
Experiment [11] relates to PRMT1 (protein arginine N-methyltransferase 1). Kind of experiment: small molecules binding arginine methyltransferase PRMT1 – biochemical, small-molecule microarray, 635 nm fluorescence, primary screen (AID 1088).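 Also: binding of Prmt1 protein to compounds spotted on small-molecule microarray slides.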 The following applies: higher = more signal.
Experiment [12] is described as follows: growth effects on S. cerevisiae YJM789 – YJM789 clinical isolate, OD600, 24 h, basal, primary screen (AID 1089).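 Also: growth of clinical yeast isolate S. cerevisiae YJM 789 seeded 1000 cells per well; test concentration not given here.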 The following applies: higher = more signal, called active from +8 up or from −8 down.
Experiment [13] is described as follows: S. pombe growth modifiers, basal conditions – strain 972, OD600, 24 h, no modulator, primary screen (AID 1090).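 Also: basal condition with compound alone and no growth modifier present; test concentration not given here.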 The following applies: S. pombe 972 growth, higher = more signal, called active from +8 up or from −8 down.
A short description of experiment [14]: budding yeast growth modifiers under rapamycin – strain BY4716, OD600, 96 h, primary screen (AID 1091). Also: test concentration not given here. The following applies: S. cerevisiae BY4716 + rapamycin, higher = more signal, called active from +8 up or from −8 down.
Experiment [15] addresses Torsin-1A-interacting protein 2 (Homo sapiens) (UniProt Q8NFQ8). The experiment can be described thus: small molecules binding lysate-expressed LULL1 – cell lysate, human LULL1 lysate, 635/667 nm fluorescence, primary screen (AID 1092).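 Also: score merges per-feature 667 nm fluorescence with signal-to-noise.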 Conditions: small-molecule microarray, hLULL1 lysate binding, 635 nm fluorescence; higher = more signal.
Experiment [16] in a line: optical density change of DRC41 E. coli – strain DRC41, OD650, 24 h, E. coli filamentation project, primary screen (AID 1093).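 Also: MC1000 strain lacking acrAB efflux and sulA so SOS filamentation is blocked; test concentration not given here.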 Conditions: E. coli DRC41 growth, higher = more signal, called active from +8 up or from −8 down.
The nature of experiment [17]: probe aLefty2 binding to arrayed compounds – biochemical, biotinylated probe, 635/667 nm fluorescence, primary screen (AID 1094).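 Also: score merges spot fluorescence near 667 nm with spot signal-to-noise ratio.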 The following applies: small-molecule microarray, higher = more signal.
Experiment [18] has as its system Noggin (protein binding on small-molecule microarray). The experiment can be described thus: small molecules binding Noggin protein – biochemical, 635/667 nm fluorescence, primary screen (AID 1095).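 Also: score merges 667 nm feature fluorescence with signal to noise over triplicate slides.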 The following applies: 635 nm fluorescence, higher = more signal.
Experiment [19] concerns the target Neurogenic locus notch homolog protein 3 (Homo sapiens) (UniProt Q9UM47). The experiment can be described thus: small molecules binding NOTCH3 protein – biochemical, 635/667 nm fluorescence, primary screen (AID 1096). Conditions: small-molecule microarray, 635 nm fluorescence, higher = more signal.
Experiment [20] in a line: probe aEGFR binding to arrayed compounds – biochemical, biotinylated probe, 635/667 nm fluorescence, primary screen (AID 1097).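 Also: probe is a biotinylated anti-EGFR antibody binding compounds printed on slides; score combines fluorescence near 667 nm and signal to noise of each spot.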 The following applies: small-molecule microarray, higher = more signal.

Chain of Neurogenic locus notch homolog protein 3 (Homo sapiens) (Q9UM47 whole entry, looked up): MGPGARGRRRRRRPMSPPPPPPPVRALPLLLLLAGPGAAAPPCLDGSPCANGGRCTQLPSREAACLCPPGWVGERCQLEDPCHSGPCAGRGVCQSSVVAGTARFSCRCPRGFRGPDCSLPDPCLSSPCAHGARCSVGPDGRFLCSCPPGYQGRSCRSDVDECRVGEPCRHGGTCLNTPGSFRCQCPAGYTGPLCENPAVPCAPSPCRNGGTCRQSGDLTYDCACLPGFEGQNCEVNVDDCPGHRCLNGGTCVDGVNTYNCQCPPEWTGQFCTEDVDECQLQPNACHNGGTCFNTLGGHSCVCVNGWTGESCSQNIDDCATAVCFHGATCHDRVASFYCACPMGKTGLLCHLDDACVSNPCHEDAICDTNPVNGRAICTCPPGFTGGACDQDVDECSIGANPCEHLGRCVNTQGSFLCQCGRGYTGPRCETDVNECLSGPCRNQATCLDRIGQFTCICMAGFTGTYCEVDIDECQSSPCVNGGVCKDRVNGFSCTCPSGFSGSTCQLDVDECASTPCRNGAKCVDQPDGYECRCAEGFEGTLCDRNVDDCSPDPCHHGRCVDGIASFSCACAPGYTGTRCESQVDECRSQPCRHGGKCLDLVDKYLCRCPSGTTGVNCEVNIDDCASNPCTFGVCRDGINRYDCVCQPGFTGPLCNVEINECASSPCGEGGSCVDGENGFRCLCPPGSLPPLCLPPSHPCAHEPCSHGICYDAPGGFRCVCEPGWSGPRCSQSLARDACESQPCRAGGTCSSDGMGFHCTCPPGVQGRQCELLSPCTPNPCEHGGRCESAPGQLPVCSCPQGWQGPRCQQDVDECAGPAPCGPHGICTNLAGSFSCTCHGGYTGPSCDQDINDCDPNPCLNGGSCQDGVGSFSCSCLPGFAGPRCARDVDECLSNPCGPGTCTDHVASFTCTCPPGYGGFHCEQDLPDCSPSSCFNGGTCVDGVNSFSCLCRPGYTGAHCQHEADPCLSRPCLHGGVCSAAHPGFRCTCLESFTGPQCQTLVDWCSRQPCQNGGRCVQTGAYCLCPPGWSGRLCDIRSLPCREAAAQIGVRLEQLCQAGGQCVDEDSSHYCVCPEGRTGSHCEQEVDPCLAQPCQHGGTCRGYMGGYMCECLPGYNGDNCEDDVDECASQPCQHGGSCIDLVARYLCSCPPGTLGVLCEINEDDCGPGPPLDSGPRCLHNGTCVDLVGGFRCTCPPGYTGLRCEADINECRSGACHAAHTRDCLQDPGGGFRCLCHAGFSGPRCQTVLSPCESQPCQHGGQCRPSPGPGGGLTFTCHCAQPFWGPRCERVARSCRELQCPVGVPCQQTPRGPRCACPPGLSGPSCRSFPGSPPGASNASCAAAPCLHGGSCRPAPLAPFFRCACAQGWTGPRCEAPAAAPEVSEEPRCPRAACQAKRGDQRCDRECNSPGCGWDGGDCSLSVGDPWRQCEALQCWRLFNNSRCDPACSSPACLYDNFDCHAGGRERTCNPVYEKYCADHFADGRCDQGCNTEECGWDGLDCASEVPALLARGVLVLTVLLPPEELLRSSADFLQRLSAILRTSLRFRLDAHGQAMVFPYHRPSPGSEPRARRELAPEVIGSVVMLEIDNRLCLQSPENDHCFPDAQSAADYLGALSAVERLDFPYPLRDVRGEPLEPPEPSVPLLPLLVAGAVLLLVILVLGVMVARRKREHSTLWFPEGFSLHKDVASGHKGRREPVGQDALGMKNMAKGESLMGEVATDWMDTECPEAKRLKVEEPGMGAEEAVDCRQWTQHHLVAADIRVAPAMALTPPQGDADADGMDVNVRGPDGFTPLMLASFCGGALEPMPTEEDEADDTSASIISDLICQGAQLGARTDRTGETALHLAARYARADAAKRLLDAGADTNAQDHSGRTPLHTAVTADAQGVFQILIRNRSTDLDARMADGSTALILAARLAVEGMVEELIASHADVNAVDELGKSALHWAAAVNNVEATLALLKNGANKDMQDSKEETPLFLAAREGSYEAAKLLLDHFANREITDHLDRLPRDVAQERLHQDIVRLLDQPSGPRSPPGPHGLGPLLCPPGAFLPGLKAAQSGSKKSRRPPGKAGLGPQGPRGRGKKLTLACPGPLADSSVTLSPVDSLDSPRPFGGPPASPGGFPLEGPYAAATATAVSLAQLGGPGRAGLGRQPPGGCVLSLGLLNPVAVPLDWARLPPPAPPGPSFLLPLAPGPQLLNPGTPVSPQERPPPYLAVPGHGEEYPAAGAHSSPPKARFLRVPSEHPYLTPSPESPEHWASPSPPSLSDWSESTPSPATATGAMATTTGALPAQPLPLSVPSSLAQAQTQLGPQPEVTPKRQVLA
Chain of Torsin-1A-interacting protein 2 (Homo sapiens) (Q8NFQ8 whole entry, looked up): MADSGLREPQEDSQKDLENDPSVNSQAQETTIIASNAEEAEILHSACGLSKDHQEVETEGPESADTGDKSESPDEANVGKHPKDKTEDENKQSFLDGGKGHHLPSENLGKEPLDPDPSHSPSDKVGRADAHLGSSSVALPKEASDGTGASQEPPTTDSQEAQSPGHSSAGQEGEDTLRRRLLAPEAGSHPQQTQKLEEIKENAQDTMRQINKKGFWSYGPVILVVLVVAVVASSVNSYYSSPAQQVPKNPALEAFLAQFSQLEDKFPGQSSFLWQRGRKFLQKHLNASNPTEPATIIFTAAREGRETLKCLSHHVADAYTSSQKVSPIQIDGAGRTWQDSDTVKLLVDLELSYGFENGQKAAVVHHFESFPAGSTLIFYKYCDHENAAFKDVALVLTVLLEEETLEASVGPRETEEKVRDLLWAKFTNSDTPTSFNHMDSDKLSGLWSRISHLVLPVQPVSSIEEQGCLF
Chain of Pro-neuregulin-1, membrane-bound isoform (Homo sapiens) (Q02297 whole entry, looked up, the tested form may be a part, canonical isoform): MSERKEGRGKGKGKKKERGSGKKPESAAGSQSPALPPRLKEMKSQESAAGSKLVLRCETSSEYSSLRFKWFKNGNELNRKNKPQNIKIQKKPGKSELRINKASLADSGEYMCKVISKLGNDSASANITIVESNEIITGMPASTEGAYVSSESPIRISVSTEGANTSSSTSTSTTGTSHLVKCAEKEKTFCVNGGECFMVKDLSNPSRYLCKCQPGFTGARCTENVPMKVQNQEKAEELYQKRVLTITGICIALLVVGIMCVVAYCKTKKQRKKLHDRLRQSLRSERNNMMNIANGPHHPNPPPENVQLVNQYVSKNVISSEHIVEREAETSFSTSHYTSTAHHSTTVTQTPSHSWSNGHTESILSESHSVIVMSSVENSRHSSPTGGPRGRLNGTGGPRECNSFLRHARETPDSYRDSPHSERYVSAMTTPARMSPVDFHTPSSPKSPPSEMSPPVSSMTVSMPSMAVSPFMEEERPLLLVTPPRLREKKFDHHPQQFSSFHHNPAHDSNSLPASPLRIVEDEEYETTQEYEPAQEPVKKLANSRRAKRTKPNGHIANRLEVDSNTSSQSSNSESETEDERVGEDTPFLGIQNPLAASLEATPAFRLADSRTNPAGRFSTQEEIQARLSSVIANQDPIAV

As for `CCOC(=O)c1cn(C[C@H](Cc2ccccc2)NC(=O)N[C@H](CO)CCc2oc(C(C)=O)c(C(=O)OC)c2C(=O)OC)nn1`, the composite z-score in experiment [1] is -0.562; in experiment [2], -0.0438; in experiment [3], -0.101; in [4], 1.09; in experiment [5], 1.47; in experiment [6], 0.553. Moreover, the composite z-score was 1.39 in experiment [7]; 0.863 in experiment [9]; -0.0383 in experiment [10]; 1.54 in [11]; 1.36 in experiment [15]; -0.0615 in [17]. Moreover, the composite z-score worked out at 1.15 in [18], 1.08 in [19] and 0.272 in experiment [20]. Besides, the z-score in [8] is 0.872 (inactive); in experiment [12], 0.511 (inactive); in experiment [13] it was -0.342 (inactive); in experiment [14], 0.018 (inactive); in experiment [16], -0.616 (inactive).
Take `NCCCCCCNC(=O)[C@@H]1C[C@@H]2C(=O)N3CCC[C@H]3C(=O)N2[C@@H]1c1cccc(OCCO)c1`: the composite z-score in [1] is 1.14; in experiment [2], 0.957; in experiment [3] it was -0.0347; in [4] it was 0.361; in experiment [5] it was 0.0828; in experiment [6], 1.58. Moreover, the composite z-score in experiment [7] was 1.36; in [9] it was 0.492; in experiment [10] it was 0.249; in [11], 1.06; in experiment [15], 1.74; in experiment [17], 0.0686. The results for the composite z-score in experiment [18], in experiment [19] and in [20] were 1.1, 0.73 and 0.0713, respectively. Also, the z-score in experiment [8] was 1.52 (inactive); in [12], -1.18 (inactive); in experiment [13], -0.822 (inactive); in experiment [14], -0.651 (inactive); in experiment [16] it was 0.974 (inactive).
In the case of `O=C1C2C=CC(C(O)c3ccc([N+](=O)[O-])cc3)N(Nc3ccccc3F)C2C(=O)N1c1ccccc1` (stereo not given), the composite z-score in [1] is 0.484; in [2], 0.173; in experiment [3], -0.0172; in experiment [4], 0.438; in [5] it was 1.12; in [6], 1.6. The composite z-score in experiment [7] is 1.29; in experiment [9] it was 0.883; in experiment [10], -0.163; in experiment [11], 0.67; in experiment [15], 1.87; in experiment [17] it was 0.296. Besides, the composite z-score was -0.316 in experiment [18], 0.98 in experiment [19] and -0.0278 in experiment [20]. In addition, the z-score was -0.101 (inactive) in experiment [8]; 0.213 (inactive) in [12]; 0.619 (inactive) in [13]; 1.05 (inactive) in experiment [14]; -0.774 (inactive) in experiment [16].
For `CCCCC(O)C1C=CC2C(=O)N(c3ccccc3)C(=O)C2N1Nc1ccccc1` (stereo not given), the composite z-score is 0.436 in [1]; -0.572 in [2]; -0.0414 in experiment [3]; 0.43 in experiment [4]; 1.2 in experiment [5]; 1.62 in experiment [6]. The composite z-score in [7] was 1.12; in experiment [9], 0.545; in experiment [10], -0.137; in experiment [11], 0.24; in experiment [15], 2.93; in [17] it was -0.0355. Also, the composite z-score in [18] was -0.422; in experiment [19], 0.452; in experiment [20], -0.153. The z-score in [8] was 0.0165 (inactive); in [12], 0.102 (inactive); in [13], -1.32 (inactive); in experiment [14] it was 1.77 (inactive); in [16] it was -0.193 (inactive).
